Among the data in PubChem BioAssay (NCATS) are Potency values, retold here.

The structures appear in SMILES notation. Results filed as inconclusive are left out. Where a call stands in place of a potency, no number is given. Activity calls are given as the source filed them. Calls come from the whole dose curve; tested in HEK293 reporter line.
Potency is the fitted concentration of half-maximal effect.

The test in a line: qHTS for Inhibitors of the Functional Ribonucleoprotein Complex (vRNP) of Lassa (LASV) Arenavirus: LASV Primary Screen - GLuc reporter signal (AID 1347082). Note: nearly all actives have a fitted effect of over 60% in size. Conditions: LASV minigenome vRNP, Gaussia luciferase reporter; series mostly up to 57.5 µM. A general note: Quantitative high-throughput screening tests each substance at several concentrations.
On to `CC(=O)[C@H]1CC[C@H]2[C@@H]3CCC4=CC(=O)CC[C@]4(C)[C@H]3CC[C@]12C`, for which the Potency result is “inactive”.
With `O=C1CCCC(=O)C1C(=O)c1ccc(C(F)(F)F)cc1[N+](=O)[O-]` the entry was “inactive”; with `Cc1ccc(NC(=O)C2(c3ccc4c(c3)OC(F)(F)O4)CC2)nc1-c1cccc(C(=O)O)c1`, 38.5 nM (active); with `O=C1c2c(O)cccc2[C@@H]([C@@H]2O[C@H](CO)[C@@H](O)[C@H](O)[C@H]2O)c2cc(CO)cc(O)c21`, “inactive”.
As to `CN1C2CCC1CC(OC(=O)C1CCC(C(=O)OC3CC4CCC(C3)N4C)(c3ccccc3)c3ccccc31)C2` (stereo not given), the Potency result is “inactive”.
For the molecule `Cc1c(-c2ccc(O)cc2)n(Cc2ccc(OCCN3CCCCCC3)cc2)c2ccc(O)cc12`, the Potency result is “inactive”.
With `Clc1ccc2c(c1)N=C(N1CCNCC1)c1ccccc1N2`, the Potency entry is “inactive”.
In the case of `N[C@@H](CC(=O)N1CCn2c(nnc2C(F)(F)F)C1)Cc1cc(F)c(F)cc1F`, the Potency entry was “inactive”.
The value for `C=C1C(=O)[C@@]23C(CC[C@@H]1[C@H]2O)[C@@]12CO[C@]3(O)[C@@H](O)[C@@H]1C(C)(C)CC[C@@H]2O` (stereo not given in full) was 9680 nM (active); that for `CCCNS(=O)(=O)Nc1ncnc(OCCOc2ncc(Br)cn2)c1-c1ccc(Br)cc1` was “inactive”.
On to `Cc1ccccc1O`, for which the Potency entry was “inactive”.
As for `COc1ccc(-n2nc(C(N)=O)c3c2C(=O)N(c2ccc(N4CCCCC4=O)cc2)CC3)cc1`, the Potency result was “inactive”.
On to `CC(O)[C@H]1CC[C@H]2[C@@H]3CC[C@@H]4C[C@@H](O)CC[C@]4(C)[C@H]3CC[C@]12C` (stereo not given in full), for which the Potency entry was “inactive”.
`CC(C)C(=O)Oc1ccc(CO)cc1[C@H](CCN(C(C)C)C(C)C)c1ccccc1`: the Potency entry was “inactive”.
On to `C[C@H]1COc2c(N3CCN(C)CC3)c(F)cc3c(=O)c(C(=O)O)cn1c23`, for which the Potency entry was “inactive”.
`O=S(=O)(c1cccc2c(Cl)cccc12)N1CCCNCC1`: the Potency entry is “inactive”.
As to `COc1ccc(CCN(C)CCCC(C#N)(c2ccc(OC)c(OC)c2)C(C)C)cc1OC` (stereo not given), the Potency entry is “inactive”.
`CN(C/C=C/c1ccccc1)Cc1cccc2ccccc12`: the Potency entry was “inactive”.
As for `OCCCNc1cc(-c2ccnc(Nc3cccc(Cl)c3)n2)ccn1`, the Potency was 306 nM (active).
For `Cc1ccc(C(=O)Nc2cccc(C(F)(F)F)c2)cc1Nc1nc(-c2cccnc2)nc2c1cnn2C`, the Potency result is “inactive”.
`O=S(=O)(c1cccc2c(I)cccc12)N1CCCNCC1`: the Potency result is “inactive”.
For `C[N+]1(CCCCC[N+]2(C)CCCC2)CCCC1`, the Potency entry is “inactive”.
The value for `O=C(O)c1nc(=O)[nH]c(=O)[nH]1` was “inactive”.
Regarding `CCc1cc2c(cc1N1CCC(N3CCOCC3)CC1)C(C)(C)c1[nH]c3cc(C#N)ccc3c1C2=O`, the Potency result is “inactive”.
With `N#CC(c1ccc(Cl)cc1)c1c(Cl)cc(-n2ncc(=O)[nH]c2=O)cc1Cl` (stereo not given) the entry was “inactive”; with `NC(N)=NCc1cccc(I)c1`, “inactive”.
Take `CO[C@H]1[C@@H](O)[C@H](N)[C@@H](O[C@H]2O[C@H]([C@H](C)N)CC[C@H]2N)[C@H](O)[C@@H]1N(C)C(=O)CN`: the Potency entry is “inactive”.
Take `O=C(O)/C=C/c1ccccc1`: the Potency entry was “inactive”.
The value for `CC(=O)O[C@H]1Cc2ccccc2N(C(N)=O)c2ccccc21` was “inactive”; that for `CCCOc1ccc2[nH]cc(C3=CCNCC3)c2n1` was “inactive”; that for `CC(C)COC(=O)OCN1C(=O)CN(CCN2CC(=O)N(COC(=O)OCC(C)C)C(=O)C2)CC1=O` was “inactive”.
The value for `CN(C)CCC(c1ccc(Br)cc1)c1ccccn1` (stereo not given) was “inactive”.
Consider `COc1ccc(/C=C/C(=O)Nc2ccccc2C(=O)O)cc1OC`, for which the Potency result is “inactive”.
Take `CC(C)(O)C1OC2CCC3(C)C(O)(CCC4Cc5c([nH]c6ccccc56)C43C)C2=CC1=O` (stereo not given): the Potency entry is “inactive”.
`CCc1nc(-c2cccc(C)c2)c(-c2ccnc(NC(=O)c3ccccc3)c2)s1`: the Potency result is “inactive”.
For the molecule `CN(C)CCCN1c2ccccc2CCc2ccccc21`, the Potency entry is “inactive”.
Take `CCC(=O)NCC[C@@H]1CCc2ccc3c(c21)CCO3`: the Potency result is “inactive”.
`OC[C@@H]1[C@@H](O)[C@H](O)[C@H]2[C@@H](O)CCN21`: the Potency result is “inactive”.
In the case of `CC1(C)CCC(CN2CCN(c3ccc(C(=O)NS(=O)(=O)c4ccc(NCC5CCOCC5)c([N+](=O)[O-])c4)c(Oc4cnc5[nH]ccc5c4)c3)CC2)=C(c2ccc(Cl)cc2)C1`, the Potency result was “inactive”.
The value for `O=[N+]([O-])c1c(Cl)cccc1-c1c[nH]cc1Cl` was “inactive”.
